GLA inh pH 4.5 – inhibitors of human alpha-galactosidase A at pH 4.5; activity change, negative = inhibition, % at 105 µM; 230,000 tested, under 10 active; purified enzyme, 4-MU-alpha-Gal fluorescence, pH 4.5
aGal spleen mod – alpha-galactosidase A (human) modulation; AID 2107; hit rate 0.008% among 240,000; human spleen homogenate, 4MU-alpha-Gal fluorescence, 40 min; Potency, µM (series often up to 80 µM), hits mostly inhibitors
Target sequence (P06280 32-429 limits assumed): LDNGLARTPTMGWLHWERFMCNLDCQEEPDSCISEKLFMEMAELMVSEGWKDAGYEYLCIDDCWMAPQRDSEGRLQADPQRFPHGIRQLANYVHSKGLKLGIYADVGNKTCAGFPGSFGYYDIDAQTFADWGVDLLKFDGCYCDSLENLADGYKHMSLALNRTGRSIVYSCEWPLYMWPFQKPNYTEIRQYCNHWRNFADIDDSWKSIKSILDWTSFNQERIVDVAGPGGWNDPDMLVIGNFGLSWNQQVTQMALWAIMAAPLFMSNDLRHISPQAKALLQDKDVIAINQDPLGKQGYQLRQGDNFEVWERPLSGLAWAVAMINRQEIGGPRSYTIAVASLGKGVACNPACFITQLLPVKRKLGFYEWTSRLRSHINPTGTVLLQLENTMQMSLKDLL
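Inhibition or activation of alpha-galactosidase in human spleen homogenate is scored by 4-MU fluorescence after 40 min at 37C, pH 5.0, with 1 mM substrate. AC50s come from concentration-response fitted to the Hill equation.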
HTT aggregate – mutant huntingtin aggregation inhibition. Potency, µM (series often up to 46.1 µM), most hits filed as inhibitors. PC12 HttQ103-GFP aggregates, Acumen cytometry, 40 h. hit rate 1.1% among 220,000; note: nearly all actives have a fitted effect of over 60% in size
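Using laser scanning cytometry, GFP-positive aggregates were counted after lysis of PC12 cells induced with 100 nM tebufenozide to express HTT exon 1 Q103–GFP. Compounds were tested in titration.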
HTT ATP protect – cytoprotection in Huntington HTT-Q103 PC12 cell model; Potency, µM (doses to about 56.4 µM), hits mostly activators; PC12 HTT-Q103 induced, cytoprotection, ATP luminescence, 40 h; hit rate 0.14% among 230,000; note: nearly all actives have a fitted effect of over 45% in size
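PC12 cells stably carrying ecdysone-inducible Htt exon 1 (Q103)–GFP were induced with 100 nM tebufenozide (final) alongside library compounds in a dose series. Cytoprotection was scored as retained ATP by ATPlite luminescence.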
A number is an active result; . = inactive; ? = inconclusive; / = not tested or not shown; ! = a repeat was not active; [ ] = another dose, or the depositor's remark. The list is not random: actives were taken first. Their share in the collection is about 1.2%. Calls come from the whole dose curve; as a rule, active = well fitted curve in the direction sought with a large enough effect; inconclusive = small, poorly fitted or top-dose-only effect, or another doubt; inactive = no such curve, though single readings can be large; an effect the other way counts as inactive or inconclusive.

SMILES | GLA inh pH 4.5 | aGal spleen mod | HTT aggregate | HTT ATP protect
O=C(c1ccc(S(=O)(=O)Cc2cc(F)ccc2F)c([N+](=O)[O-])c1)N1CCCCC1 | . | . | 12.6µM | .[10 µM]
c1cc(-c2cnn3cc(-c4ccc(OCCN5CCCCC5)cc4)cnc23)ccn1 | / | . | / | /
O=[N+]([O-])c1ccc(-c2c(O)c3ccccc3c3nc4ccccc4nc23)cc1 | . | . | 7.08µM | .
CCCCCCCCCCCCCC[C@@H](O)[C@@H](O)[C@@H](N)CO | / | . | / | /
C/C(=N\NC(=O)c1ccccc1)c1nc2ccccc2n1C | . | . | 11.2µM | /
COC(=O)NC(CC(C)=O)c1ccccc1 (configuration not stated) | / | .[17.5 µM] | / | .[10 µM]
CCN1/C(=C/c2sc(-c3ccccc3C)c[n+]2C)Sc2ccccc21 | . | . | 2.24µM | .
CCCCCCCCCCCCCC[C@@H](O)[C@@H](O)[C@H](CO)NC(C)=O | / | . | / | /
CC(CN(C)C)CN1c2ccccc2CCc2ccccc21 (configuration not stated) | . | . | .[9.22 µM] | 1µM!
O=C(CCl)NCc1cc(-c2ccc(Cl)cc2)no1 | . | . | 35.5µM | .
C[C@@H]1O[C@H](O[C@@H]2C(O)[C@H](O)[C@@H](CO)O[C@H]2Oc2cc(O)c3c(=O)cc(-c4ccc(O)cc4)oc3c2)[C@H](O)[C@H](O)[C@H]1O (some centres not stated) | / | . | / | /
Fc1ccc(NC(=S)NNc2ncc(C(F)(F)F)cc2Cl)c(F)c1 | . | . | 7.94µM | .
CCOC(=O)c1cnc(-n2nc(C)cc2C)nc1NCCc1ccccc1 | . | . | 13µM | .
Cc1cc(C)c(NC(=S)NCCCSC2CCCCC2)c(C)c1 | . | . | 11µM | .
CO[C@@H]1COC(=O)C/C=C\[C@@H](C)[C@H](OC)COC(=O)[C@H](COCc2ccccc2)NC(=O)C/C=C\[C@H]1C | / | .[17.5 µM] | / | 3.2µM
CCOC(=O)N1CCN(S(=O)(=O)c2ccc(C(=O)Nc3nnc(C)o3)cc2)CC1 | . | . | ? | 3.5µM
CC[C@]1(O)CC2CN(CCc3c([nH]c4ccccc34)[C@@](C(=O)OC)(c3cc4c(cc3OC)N(C)[C@H]3[C@@](O)(C(=O)OC)[C@H](OC(C)=O)[C@]5(CC)C=CCN6CC[C@]43[C@@H]65)C2)C1 (some centres not stated) | / | / | . | .
CC(=O)C[C@H](c1ccccc1)c1c(O)c2ccccc2oc1=O | / | . | / | /
Nc1[nH]n2c(=O)cc(-c3ccccc3)nc2c1N=Nc1ccccc1 | . | . | 3.16µM | .
CCOC(=O)Cc1c[nH]c2ccccc12 | . | . | . | .
O=C(NC(c1ccccc1)c1cc(Cl)c2cccnc2c1O)c1cccnc1 (configuration not stated) | . | . | 3.98µM | .[10 µM]
C=C1C(c2ccc(C)cc2)=CCc2cc(C)cc(C)c21 | / | . | / | .
CC(=O)N/N=C/c1ccc([N+](=O)[O-])o1 | / | / | 31.6µM | .
Cc1oc2c(c1C(=O)N1CCC(C)CC1)C(=O)c1ccccc1C2=O | . | . | 7.1µM | /
Cc1c(NC(=O)c2cccc(NS(C)(=O)=O)c2)c(=O)n(-c2ccccc2)n1C | . | . | 1µM | .[10 µM]
SMILES | GLA inh pH 4.5 | aGal spleen mod | HTT aggregate | HTT ATP protect
CCC1=C[C@@H]2CN(C1)Cc1c([nH]c3ccccc13)[C@@](C(=O)OC)(c1cc3c(cc1OC)N(C)[C@@H]1[C@@](O)(C(=O)OC)[C@H](OC(C)=O)[C@]4(CC)C=CCN5CC[C@]31[C@@H]54)C2 | / | / | 5.6µM | .
CCCC[C@]1(C2CCCC2)Cc2cc(OCC(=O)O)c(Cl)c(Cl)c2C1=O | / | / | / | .[1.9 µM]
O=C(N/N=C\c1cn(-c2ccccc2)nc1-c1ccccc1)c1ccc(Br)o1 | . | . | 25µM | .
CC(C)NC(=O)Nc1ccc(Br)cc1Cl | . | . | .[9.22 µM] | .[10 µM]
Cc1ccc(S(=O)(=O)N2CCN(c3ccnc4cc(Cl)ccc34)CC2)cc1 | . | . | 16µM | .
FC(F)(F)c1cnc(NNC(=S)Nc2ccc(Cl)cc2)c(Cl)c1 | . | . | 11.2µM | .[10 µM]
O=C(NNC(=S)NC1CCCCC1)c1cccs1 | . | . | . | .[10 µM]
Cc1cccc(NC(=S)N(CCCN2CCOCC2)Cc2cn(C)c3ccccc23)c1 | . | . | 8.9µM | .[10 µM]
O=C(OCC(=O)N1CCc2ccccc21)c1cncc(Br)c1 | . | . | ? | 2.24µM
O=[N+]([O-])c1cc(S(=O)(=O)Nc2cccc(C(F)(F)F)c2)ccc1-n1nnc2ccccc21 | . | . | 11.2µM | .
CN1/C(=C\C=O)C(C)(C)c2ccccc21 | . | . | ? | .
CC(=O)OC[C@@H]1O[C@H](C/C=N\O[C@@H](C)c2cn([C@H](CO)Cc3ccccc3)nn2)C=C[C@@H]1OC(C)=O | / | .[17.5 µM] | / | .[10 µM]
COc1cc([C@@H]2Oc3cc([C@H]4Oc5cc(O)cc(O)c5C(=O)[C@H]4O)ccc3O[C@H]2CO)ccc1O | . | . | / | .[1.9 µM]
COc1ccc(-c2nc3c(c4c2C[C@H](c2ccccc2)OC4)CN(C(=O)NCc2ccco2)CC3)c(C)c1 | . | .[17.5 µM] | / | .[10 µM]
C[n+]1c2n(c3ccccc31)N=C(c1ccc(-c3ccccc3)cc1)CS2 | . | . | ? | .[10 µM]
Cc1ccc(-n2ncc(Br)c(Br)c2=O)cc1 | . | . | / | .[10 µM]
CCOC(=O)C1=NO[C@@]2(C=C(Br)C3(OCCCO3)[C@H]3O[C@H]32)C1 | / | .[17.5 µM] | / | .[10 µM]
CCOC(=O)C1CCCN(C(=O)Nc2ccccc2)C1 (configuration not stated) | . | . | 0.631µM | /
COc1ccc2cc3c(N)nn(C(=O)Cc4ccc(Cl)cc4)c3nc2c1 | . | . | 7.9µM | .
Cc1cccc(/N=C/c2sc3ccccc3c2O)n1 | . | . | .[9.22 µM] | .[10 µM]
O=C(c1ccc(COc2c(F)c(F)c(F)c(F)c2F)o1)N1CCOCC1 | . | . | . | .
CN(C1CCCCC1)S(=O)(=O)c1ccc(NC(=O)CCC(=O)O)cc1 | . | . | . | .[0.074 µM]
O[C@@H]1CCN2Cc3ccccc3N=C12 | / | . | / | /
CCOc1ccc(S(=O)(=O)Nc2cccc(Cl)c2)cc1 | / | / | / | .[0.074 µM]
O=C(Nc1ccc(Cl)cc1)c1cc(S(=O)(=O)N2CCOCC2)cs1 | . | . | 10µM | .
C=CC1=C(C(=O)O)N2C(=O)[C@@H](NC(=O)C(N=O)c3csc(N)n3)[C@H]2SC1 (some centres not stated) | . | . | . | .
COc1ccc(CCn2c(C)cc(C(=O)CSc3nc(N)cc(=O)[nH]3)c2C)cc1 | . | . | 7.1µM | .
CN=C1N[C@H](c2ccccc2)N(c2ccccc2)S1 | . | . | / | .

Screens as filed in PubChem.
